Data reported in ChEMBL document CHEMBL1157539, “Thousands of chemical starting points for antimalarial lead identification” (Nature, 2010).

Legend:
Format in all cases: functional
Plasmodium falciparum [1] = assay: GSK_TCMDC: Inhibition of Plasmodium falciparum 3D7 in whole red blood cells, using parasite LDH activity as an index of growth. Test compounds present at 2uM
Plasmodium falciparum [2] = assay: GSK_TCMDC: Inhibition of Plasmodium falciparum Dd2 in whole red blood cells, using parasite LDH activity as an index of growth. Test compounds present at 2uM
HepG2 = assay: GSK_TCMDC: Percent inhibition of human HepG2 cell line. Test compounds present at 10uM.

Row | Compound | Inhibition (Plasmodium falciparum [1]) | Inhibition (Plasmodium falciparum [2]) | Inhibition (HepG2)
1 | Cc1cc(C(=O)Nc2ccc3c(c2)CCN3C2CCN(Cc3ccc(O)cc3)C2)no1 (configuration not stated) | 95% | 86% | 3%
2 | O=C(/C=C/c1ccc(Cl)c(Cl)c1)N1CCCC(CCCN2CCC(c3c[nH]c4ccccc34)CC2)C1 (configuration not stated) | 89% | 15% | 30%
3 | Cc1cc(N(C)C2CCN(CC3CCCCC3)C2)nc(Nc2ccc(Br)cc2)n1 (configuration not stated) | 98% | 38% | 14%
4 | Cc1cccc2nc(-c3cccc(-c4cccc(NC(=O)CN5CCN(C)CC5)c4)c3)[nH]c12 | 100% | 99% | 76%
5 | CC(C)C[C@@H](/C=N/N1CCOC1=O)NC(=O)[C@H](CC(C)C)NC(=O)c1ccc(F)cc1 | 85% | 72% | 1%
6 | COc1cccc(OC)c1-c1ccccc1NC(=O)N1CCCc2cc(C)ccc21 | 82% | 84% | 51%
7 | Br.CCC(C)c1cccc(C(C)CC)c1OCCCON1C(N)=NC(N)=NC1(C)C (configuration not stated) | 91% | 98% | 51%
8 | O=C(/C=C/c1ccccc1Cl)Nc1ccc(Br)c(OCCN2CCN(CCN3CCCC3)CC2)c1.O=C(O)C(=O)O | 99% | 89% | 26%
9 | O=C(Nc1cccc(-c2cccc(-c3nc4cc(C(F)(F)F)ccc4[nH]3)c2)c1)c1ccncc1 | 100% | 61% | 52%
10 | O=C(Nc1ccc(F)cc1)c1cnc(N2CCN(c3ccncc3)CC2)c(Cl)c1.O=C(O)C(F)(F)F | 100% | 81% | 41%
11 | CC1CCN(CCCNc2ccc(C(=O)Nc3ccc(C(F)(F)F)cc3)cc2[N+](=O)[O-])CC1 | 100% | 100% | 62%
12 | CCN(CC)c1cc(C)c2cc(NC(=O)c3cc(=O)c4ccccc4o3)ccc2n1 | 97% | 67% | 14%
13 | Nc1ccc(-c2nc3cc(Oc4ccc5[nH]c(-c6ccc(N)cc6)nc5c4)ccc3[nH]2)cc1 | 100% | 99% | 18%
14 | COc1cc2c(cc1OC)C(C(=O)c1ccccc1)=NCC2.Cl | 85% | 62% | 19%
15 | O=C(/C=C/c1ccc(Cl)c(Cl)c1)N1CCC(CN2CCC(c3c[nH]c4cnccc34)CC2)CC1 | 100% | 100% | 39%
16 | CC(C)CCN(Cc1cncn1Cc1cccc(C(F)(F)F)c1)C(=O)c1ccccc1C#N | 99% | 96% | 0%
17 | Nc1nc(O)c2cc(CN(C=O)c3ccc(C(=O)N[C@@H](CCC(=O)O)C(=O)O)cc3)ccc2n1 | 93% | 94% | 0%
18 | CC(C)(C)c1ccc(S(=O)(=O)Nc2ccccc2N2CCOCC2)cc1 | 90% | 60% | 11%
19 | Fc1ccc2[nH]ccc(=NN=CC=Cc3ccccc3)c2c1 | 96% | 77% | 29%
20 | CCC(C)NS(=O)(=O)c1ccc2nc(Nc3ccc(C)c(Cl)c3)n(C(C)C(C)C)c2c1 (configuration not stated) | 98% | 98% | 22%
21 | O=C(Cn1nc(Br)nc1[N+](=O)[O-])NCC1CCCCC1 | 96% | 57% | 0%
22 | Cl.N#Cc1ccc2c(c1)CCN(CCC1CCC(NC(=O)c3cc4cccc([N+](=O)[O-])c4[nH]3)CC1)C2 (configuration not stated) | 100% | 28% | 0%

Row | Compound | Inhibition (Plasmodium falciparum [1]) | Inhibition (Plasmodium falciparum [2]) | Inhibition (HepG2)
23 | O=C(NCc1ccccc1)c1nn(CCCN2CCC(N3CCCC3)CC2)cc1-c1ccc(Cl)c(Cl)c1 | 100% | 89% | 29%
24 | O=C(Nc1ccc(OC(F)(F)F)cc1)NC1CCN(c2ccnc3ccccc23)C1.O=C(O)C(F)(F)F (configuration not stated) | 100% | 89% | 25%
25 | Cc1cc(NC(=O)c2sc3ccccc3c2O)no1 | 96% | 25% | 6%
26 | COc1cc(-c2nnc(SCC(=O)Nc3cc(C)on3)n2C)cc(OC)c1O | 89% | 2% | 2%
27 | CCNc1cc(C(=O)N[C@@H](Cc2ccccc2)[C@H](O)CNCC(C)C)cc(N2CCCC2=O)c1 | 98% | 97% | 16%
28 | Cc1ccc(NC(=O)c2ccc(N3CCN(c4ccncc4)CC3)cc2)cc1F.O=C(O)C(F)(F)F | 100% | 79% | 47%
29 | CC(CN(C)C)C(=O)Nc1cccc(-c2ccc(-c3nc4ccccc4[nH]3)s2)c1 (configuration not stated) | 100% | 47% | 13%
30 | N#Cc1ccc(N/C(=N\c2ccccc2Br)N(C2CCCCC2)C2CCCCC2)c(O)c1 | 99% | 96% | 4%
31 | CC(C)(CN)c1cc(-c2ccc(Cl)c(O)c2)c(-c2ccncc2)o1.Cl | 92% | 97% | 44%
32 | COc1ccc(OC)c(NC(=O)c2c(-c3c(F)cccc3Cl)noc2C)c1 | 94% | 25% | 0%
33 | Cc1cc(N[C@@H](Cc2ccccc2)C(=O)NCc2cccs2)nc(NCCc2ccccn2)n1.O=C(O)C(F)(F)F | 93% | 49% | 0%
34 | CC(C)CNCc1cccc(-c2cccc(CNCCCN3CCN(C)CC3)c2)c1.O=C(O)C(F)(F)F | 88% | 7% | 5%
35 | CN(C)CCOC(=O)C1(O)CCC2CC1C2(C)C.Cl (configuration not stated) | 95% | 0% | 10%
36 | O=C(c1cc2nc3c(c(C(F)(F)F)n2n1)CCc1ccccc1-3)N1CCN2CCCC2C1 (configuration not stated) | 94% | 3% | 0%
37 | CCN(CC)CCCC(C)Nc1c(-c2ccc(Br)cc2)cnc2ccccc12 (configuration not stated) | 100% | 95% | 7%
38 | CC1(C)N=C(N)N=C(N)N1OCc1cc2ccccc2cc1CON1C(N)=NC(N)=NC1(C)C | 92% | 51% | 0%
39 | CC(C)C[C@H](NC(=O)c1ccc(OCCN2CCOCC2)cc1)C(=O)N[C@H](/C=N/N(C)C(=O)c1ccccc1)CCc1ccccc1 | 91% | 72% | 8%
40 | Cc1cc(N)nc2ccc(-c3cccc(CN)c3)cc12 | 100% | 59% | 2%
41 | Cc1cccc2nc(-c3cccc(-c4cccc(CNCCNC(=O)c5ccnn5C)c4)c3)[nH]c12.O=C(O)C(F)(F)F | 100% | 71% | 26%
42 | CCCCCCn1c(Sc2ccc(C#N)c([N+](=O)[O-])c2)nnc1-c1ccc(N(C)C)cc1 | 92% | 25% | 0%
43 | O=C(Nc1ccc(Cl)c(Cl)c1)N1CCC(NCc2cccc([N+](=O)[O-])c2)CC1.O=C(O)C(F)(F)F | 97% | 12% | 8%
44 | CCCCCCNC(=O)C1Cc2c([nH]c3cc(Cl)ccc23)C2(CCN(CCC)CC2)N1 (configuration not stated) | 92% | 18% | 8%

Row | Compound | Inhibition (Plasmodium falciparum [1]) | Inhibition (Plasmodium falciparum [2]) | Inhibition (HepG2)
45 | Cl.O=c1cc(NCCCNCc2ccc(Cl)c(Cl)c2)[nH]c2ccc(Oc3ccccc3)cc12 | 92% | 29% | 1%
46 | Clc1cc(Cl)c2cc(CN[C@H]3CCC[C@@H]3CNc3nc4ccccc4[nH]3)[nH]c2c1 | 99% | 58% | 85%
47 | O=C(Nc1ccccc1)c1ccc(-c2cc3ccncc3cc2OC2CCNCC2)s1 | 100% | 8% | 0%
48 | O=c1cc(NCCCNCc2cccc3c2OC(F)(F)O3)[nH]c2ccccc12 | 88% | 15% | 4%
49 | O=C(c1ccc(Cl)cc1)N1CCCC(C(=O)N(Cc2nnc(-c3ccccc3Cl)o2)C2CC2)C1 (configuration not stated) | 95% | 96% | 10%
50 | O=C(O)C(F)(F)F.O=S(=O)(NCCN1CCCC1)c1ccc(-c2cccc(CNCCc3cccs3)c2)cc1 | 95% | 30% | 41%
51 | Cc1[nH]c(CNCCCNc2cc(=O)c3ccccc3[nH]2)c(Br)c1Br | 91% | 47% | 0%
52 | CN1CCN(c2ccc(Nc3c4ccccc4nc4ccccc34)cc2)CC1 | 100% | 94% | 0%
53 | Cc1ccc(N(CCC(=N)N)Cc2ccccc2)cc1.Cl | 96% | 95% | 6%
54 | COc1ccc(NC(=O)C2c3ccccc3C(=O)N(CC(C)C)C2c2cccs2)cc1OC (configuration not stated) | 100% | 98% | 6%
55 | CCCC(=O)NC(c1ccc(C(C)C)cc1)c1ccc2cccnc2c1O (configuration not stated) | 90% | 37% | 50%
56 | O=[N+]([O-])c1ccccc1C=NN=c1c2c([nH]c3ccccc13)CCCC2 | 97% | 99% | 0%
57 | Oc1ccc(Cl)cc1Nc1nc(C(F)(F)F)nc2ccccc12 | 86% | 63% | 16%
58 | CCCCC(=O)Nc1cc(=O)[nH]c2nc(-c3ccc(Cl)cc3)nn12 | 89% | 77% | 1%
59 | Cc1nc(N)nc(N)c1OCCCOc1cccc(Cl)c1Cl.Cl | 93% | 95% | 59%
60 | CN(CCCc1c[nH]c2ccccc12)CCC1CCC(NC(=O)/C=C/c2ccc(Cl)c(Cl)c2)CC1 (configuration not stated) | 99% | 63% | 38%
61 | C=CCNc1cc(-c2ccccn2)nc(-c2ccccn2)n1 | 94% | 79% | 78%
62 | COc1ccc2nccc([C@@H](O)CN3CCC(NC(=O)/C=C/c4ccc5[nH]c(=O)ccc5c4)CC3)c2c1 | 96% | 83% | 2%
63 | Cc1cc(-c2nc3cc(C(=N)N)ccc3[nH]2)c(C)cc1-c1nc2cc(C(=N)N)ccc2[nH]1.Cl | 96% | 97% | 0%
64 | Cc1ccc(NC(=O)c2cc(S(=O)(=O)NC(C)(C)C)ccc2C)nc1 | 86% | 80% | 0%
